Source: PubChem BioAssay (NCI)
Several values for one entry are separate records, joined by “and”; a condition that tells them apart may be missing. Equal entries are not always repeated. This is part of a sample that, as a whole, favours compounds with a hit. Of some 79,000 tested, about 15% had one in any assay. Some compounds were tested as several samples or in several runs, with calls that do not always agree. Activity calls are given as the source filed them. No stated cut-off is given here; in the data, active means growth inhibition above about 70%; inactive means the rest.

How the values were obtained:
[1] = NCI Yeast Anticancer Drug Screen. Data for the rad50 strain (AID 155);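 further: 0% = growth of vehicle-only cultures of the same strain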; details: S. cerevisiae rad50 strain growth inhibition, stronger effect = higher value
In short: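 Cells are treated with compound, grown, and their growth is then scored against vehicle-only cultures of the same repair-deficient yeast strain.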

[2] = NCI Yeast Anticancer Drug Screen. Data for the mec2-1 strain (AID 157); details: S. cerevisiae mec2-1 strain, stronger effect = higher value
In short: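 Each compound was tested on mec2-1 yeast, a strain altered in DNA damage repair or cell cycle control. Growth inhibition is reported relative to vehicle.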

[3] = NCI Yeast Anticancer Drug Screen. Data for the sgs1 mgt1 strain (AID 161);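 further: 0% = growth of cultures given vehicle only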; details: S. cerevisiae sgs1 mgt1 strain, stronger effect = higher value
In short: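 Test agents were incubated with a DNA-repair-mutant yeast strain. Growth was then read and compared against vehicle-treated controls.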

[4] = NCI Yeast Anticancer Drug Screen. Data for the cln2 rad14 strain (AID 165);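 further: 0% = growth equal to vehicle treated cultures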; details: S. cerevisiae cln2 rad14 strain, stronger effect = higher value
In short: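 Test compounds were added to cln2 rad14 yeast cultures; inhibition of growth was then determined by comparison with vehicle treatment.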

[5] = NCI Yeast Anticancer Drug Screen. Data for the bub3 strain (AID 167); details: S. cerevisiae bub3 mutant strain, stronger effect = higher value
In short: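 Part of a panel of yeast mutants defective in DNA damage repair or cell cycle regulation. Each strain is grown with compound, and inhibition is calculated relative to solvent-treated cultures.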

[6] = NCI Yeast Anticancer Drug Screen. Data for the mlh1 rad18 strain (AID 175); details: S. cerevisiae mlh1 rad18 strain growth inhibition, stronger effect = higher value
In short: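 Inhibition values reflect reduced growth of mutant yeast versus vehicle-treated controls following compound exposure; the mutations affect DNA damage repair.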

[7] = at 5.0 µM (retest, dose inferred, filed as 0.5)
[8] = at 50.0 µM (retest, dose inferred, filed as 5.0)

| SMILES | growth inhibition [1, 7] | growth inhibition [1, 8] | growth inhibition ([1]; at 50.0 µM) | growth inhibition [2, 7] | growth inhibition [2, 8] | growth inhibition ([2]; at 50.0 µM) | growth inhibition [3, 7] | growth inhibition [3, 8] | growth inhibition ([3]; at 50.0 µM) | growth inhibition [4, 7] | growth inhibition [4, 8] | growth inhibition ([4]; at 50.0 µM) | growth inhibition [5, 7] | growth inhibition [5, 8] | growth inhibition ([5]; at 50.0 µM) | growth inhibition [6, 7] | growth inhibition [6, 8] | growth inhibition ([6]; at 50.0 µM) |
| --- | --- | --- | --- | --- | --- | --- | --- | --- | --- | --- | --- | --- | --- | --- | --- | --- | --- | --- |
| C/C(=N\NC(=S)N1CCN(c2ccccn2)CC1)c1nccs1 | 23% (inactive) | 98% (active) | 86.5% (active) | 43% (inactive) | 99% (active) | 91.6% (active) | 43% (inactive) | 99% (active) | 90.8% (active) | 52% (inactive) | 98% (active) | 89.5% (active) | 73% (active) | 99% (active) | 87.3% (active) | 38% (inactive) | 99% (active) | – |
| C=C1CC2(CC(c3ccccc3OC)OC(c3ccccc3OC)C2)OC1=O (centres undefined) | 34% (inactive) | 58% (inactive) | 61.1% (inactive) | 15% (inactive) | 10% (inactive) | 74.7% (active) | 26% (inactive) | 70% (active) | 54.2% (inactive) | 23% (inactive) | 79% (active) | 71.8% (active) | 21% (inactive) | 14% (inactive) | 60.5% (inactive) | 40% (inactive) | 88% (active) | – |
| CC(=O)OC1COC(n2c(N)c(C#N)c(-c3ccccc3)c(C#N)c2=S)C(OC(C)=O)C1OC(C)=O (centres undefined) | -10% (inactive) and 1% (inactive) | 3% (inactive) and 74% (active) | 25.8% (inactive) and 46% (inactive) | -12% (inactive) and 1% (inactive) | 3% (inactive) and 57% (inactive) | 16.4% (inactive) and 40.7% (inactive) | -7% (inactive) and 2% (inactive) | 16% (inactive) and 48% (inactive) | 73.2% (active) and 65% (inactive) | -18% (inactive) and 1% (inactive) | -17% (inactive) and 61% (inactive) | -6.15% (inactive) and 14.3% (inactive) | -11% (inactive) and 4% (inactive) | -33% (inactive) and 79% (active) | 35.7% (inactive) and 4.05% (inactive) | -7% (inactive) and -2% (inactive) | 8% (inactive) and 73% (active) | 62.9% (inactive) and 56.9% (inactive) |
| Cc1n(-c2ccccc2)c2c([n+]1Cc1ccc([N+](=O)[O-])cc1)C(=O)c1ccccc1C2=O | 1% (inactive) | 97% (active) | 85.2% (active) | -7% (inactive) | 98% (active) | 89% (active) | -10% (inactive) | 98% (active) | 88.5% (active) | 1% (inactive) | 92% (active) | 85.2% (active) | -6% (inactive) | 98% (active) | 88.5% (active) | -8% (inactive) | 96% (active) | – |
| CC[C@@]1(OC(=O)C(N)CCCCN)C(=O)OCc2c1cc1n(c2=O)Cc2cc3ccccc3nc2-1 (some centres undefined) | 92% (active) | 95% (active) | 80.3% (active) | 44% (inactive) | 96% (active) | 83.9% (active) | 18% (inactive) | -11% (inactive) | 77.1% (active) | 13% (inactive) | -36% (inactive) | 45.5% (inactive) | 22% (inactive) | 30% (inactive) | 64.1% (inactive) | 48% (inactive) | 91% (active) | – |
| Clc1nc(Cl)c(Cl)c(Cl)n1 | 29% (inactive) | 98% (active) | 64% (inactive) | 23% (inactive) | 100% (active) | 72.5% (active) | 5% (inactive) | 98% (active) | 8.65% (inactive) | 11% (inactive) | 92% (active) | 13.1% (inactive) | 23% (inactive) | 99% (active) | 33% (inactive) | 39% (inactive) | 98% (active) | – |
| CCSSC(=Nc1ccccc1)OCC(C)C | 17% (inactive) | 91% (active) | 62% (inactive) | 18% (inactive) | 70% (active) | 80.4% (active) | 47% (inactive) | 97% (active) | 71.8% (active) | 50% (inactive) | 92% (active) | 30.8% (inactive) | 52% (inactive) | 97% (active) | 84.4% (active) | 23% (inactive) | 82% (active) | 80% (active) |
| OC(C/C=C/c1ccccc1)(c1ccccc1)c1ccccc1 | 3% (inactive) | 39% (inactive) | 97% (active) and 97.5% (active) | -1% (inactive) | 48% (inactive) | 98.7% (active) | 7% (inactive) | 52% (inactive) | 98.1% (active) and 98.2% (active) | 7% (inactive) | 55% (inactive) | 96.9% (active) and 98.2% (active) | 29% (inactive) | 83% (active) | 96.8% (active) and 97.7% (active) | -2% (inactive) | 61% (inactive) | 97.4% (active) and 98.2% (active) |
| CC(=O)Nc1ccc(S(=O)(=O)N/N=C/c2ccc(C)cc2)cc1 | 7% (inactive) | 8% (inactive) | -3.15% (inactive) | 8% (inactive) | 1% (inactive) | -17.6% (inactive) | 15% (inactive) | 6% (inactive) | 7.45% (inactive) | 8% (inactive) | 1% (inactive) | 64.5% (inactive) | 26% (inactive) | -1% (inactive) | -38.6% (inactive) | 28% (inactive) | 7% (inactive) | -12.4% (inactive) |
| Nc1ccc(N=Nc2ccccc2)c(N)n1 | -166% (inactive) | -14% (inactive) | 38.1% (inactive) and 16.4% (inactive) | -54% (inactive) | -20% (inactive) | 30.4% (inactive) and 10.7% (inactive) | -73% (inactive) | 4% (inactive) | 28.6% (inactive) and 5.05% (inactive) | -72% (inactive) | 10% (inactive) | 9.05% (inactive) and 19.2% (inactive) | -71% (inactive) | -26% (inactive) | 27.2% (inactive) and 3.75% (inactive) | -130% (inactive) | -25% (inactive) | 57.1% (inactive) and 7.85% (inactive) |
| c1ccc(C2=NC(c3ccccc3)=NS(S3=NC(c4ccccc4)=NC(c4ccccc4)=N3)=N2)cc1 (centres undefined) | 27% (inactive) | 94% (active) | 74.7% (active) | 5% (inactive) | 98% (active) | 75.2% (active) | 20% (inactive) | 98% (active) | 82.7% (active) | 20% (inactive) | 94% (active) | 43% (inactive) | 30% (inactive) | 97% (active) | 38% (inactive) | 18% (inactive) | 97% (active) | 92.3% (active) |
| O=C1C=CC(=O)C(c2ccc3ccccc3c2)=C1 | 90% (active) | 98% (active) | 99% (active) | 96% (active) | 99% (active) | 99.1% (active) | 85% (active) | 99% (active) | 99.2% (active) | 73% (active) | 98% (active) | 98.8% (active) | 91% (active) | 97% (active) | 99% (active) | 97% (active) | 99% (active) | 99% (active) |
| Fc1cccc(NC(=S)SCc2ccc(Cl)c(Cl)c2)c1 | 8% (inactive) | 94% (active) | 98.2% (active) | 3% (inactive) | 93% (active) | 99.2% (active) | 6% (inactive) | 98% (active) | 99% (active) | -7% (inactive) | 85% (active) | 98.8% (active) | 0% (inactive) | 95% (active) | 98% (active) | 4% (inactive) | 96% (active) | 99% (active) |
| CCCCCCCCC(Sc1n[nH]c(=O)[nH]c1=O)C(=O)OCC (centres undefined) | 4% (inactive) | 35% (inactive) | 85.5% (active) | 1% (inactive) | 70% (active) | 89.7% (active) | 4% (inactive) | 29% (inactive) | 91.6% (active) | 1% (inactive) | 88% (active) | 84.8% (active) | -4% (inactive) | 88% (active) | 88.5% (active) | 3% (inactive) | 48% (inactive) | 89.5% (active) |
| COc1cc(C2C(C#N)=C(C)Nc3nc(N)nc(N)c32)cc(OC)c1OC (centres undefined) | -6% (inactive) | 19% (inactive) | 24.6% (inactive) | -7% (inactive) | 13% (inactive) | 3.75% (inactive) | -8% (inactive) | 10% (inactive) | 19.1% (inactive) | -6% (inactive) | 9% (inactive) | 81.4% (active) | 0% (inactive) | 65% (inactive) | 1.2% (inactive) | -1% (inactive) | 21% (inactive) | 8.95% (inactive) |
| Oc1cccc2c1-c1ccccc1C2 | -6% (inactive) | 96% (active) | 98.8% (active) | 1% (inactive) | 92% (active) | 98.9% (active) | -7% (inactive) | 97% (active) | 98.4% (active) | -4% (inactive) | 83% (active) | 96.8% (active) | 32% (inactive) | 97% (active) | 98.4% (active) | 9% (inactive) | 98% (active) | 98.1% (active) |
| CN(C)C(=S)SC(=S)N(C)C | 97% (active) and 96% (active) | 99% (active) and 98% (active) | 97.3% (active) and 99% (active) | 98% (active) and 94% (active) | 99% (active) | 98.8% (active) and 98.5% (active) | 97% (active) and 94% (active) | 99% (active) | 99.2% (active) | 97% (active) and 50% (inactive) | 97% (active) | 87% (active) and 97.2% (active) | 99% (active) and 88% (active) | 99% (active) and 98% (active) | 98.5% (active) and 99.2% (active) | 99% (active) and 96% (active) | 99% (active) | 98% (active) and 98.8% (active) |
| O=C(O)C#CC(=O)O | 22% (inactive) | 76% (active) | 76.2% (active) and 1.25% (inactive) | 20% (inactive) | 20% (inactive) | 85.7% (active) and -6.9% (inactive) | 28% (inactive) | 63% (inactive) | 76.2% (active) and 12.3% (inactive) | 31% (inactive) | 30% (inactive) | 17.6% (inactive) and 1.65% (inactive) | 26% (inactive) | 38% (inactive) | 60% (inactive) and -7.7% (inactive) | 35% (inactive) | 60% (inactive) | 75.5% (active) and 15.1% (inactive) |
